According to PubChem BioAssay:
The source made the active and inactive calls. Unless noted, how the calls were made is not given here.

Columns and labels:
[1] = test system: Wnt5a (protein binding on small-molecule microarray); test: small molecules binding Wnt5a protein – biophysical, small-molecule microarray, 635/667 nm fluorescence, primary screen (AID 1142); settings: 635 nm fluorescence, higher = more signal;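 further: fluorescence read at 667 nm with signal to noise per printed feature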
[2] = ATP-based viability of Huh7 replicon cells – cell-based, CellTiter-Glo luminescence, basal, 48 h, cytotoxicity control for HCV replication inhibitor project, primary screen (AID 1143); settings: higher = more signal, called active from +8 up or from −8 down;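 further: Huh7 hepatoma cells carrying a hepatitis C replication reporter with no stimulus; test concentration not given here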
[3] = Pseudomonas biofilm growth suppression – PAO1 strain, BacTiter-Glo luminescence, LB-PBS, primary screen (AID 1144); settings: P. aeruginosa PAO1 biofilm, 12 h, higher = more signal
[4] = basal CRE-LacZ reporter activity in PC12 – cell-based, unstimulated, primary screen (AID 1145); settings: no forskolin, luminescence, 4.5 h, higher = more signal, called active from +8 up or from −8 down
[5] = forskolin-driven CRE-LacZ activity in PC12 – cell-based, CRE-LacZ reporter, forskolin-stimulated, primary screen (AID 1146); settings: luminescence, 4.5 h, higher = more signal, called active from +8 up or from −8 down;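 further: PC12 cells with 6xCRE LacZ reporter stimulated by forskolin 10 µM; beta-galactosidase reporter signal reflecting CREB driven transcription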
[6] = biological target: Streptavidin (Streptomyces avidinii) (UniProt P22629); test: compounds binding control protein streptavidin – biophysical, small-molecule microarray, 635/667 nm fluorescence, artefact control for SMM compound annotation, primary screen (AID 1147); settings: higher = more signal;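 further: signal reflects streptavidin binding to arrayed compounds as a control protein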
[7] = probe aInhba binding on compound microarray – biochemical, small-molecule microarray, 635/667 nm fluorescence, primary screen (AID 1148); settings: higher = more signal;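 further: score merges 667nm spot fluorescence with signal-to-noise for antibody binding to printed compounds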
[8] = biological target: Torsin-1A (Homo sapiens) (UniProt O14656); test: TOR1A wild-type binding on microarray – cell lysate, small-molecule microarray, lysate, 635/667 nm, primary screen (AID 1149); settings: COS7 hTOR1A-WT lysate, 635 nm fluorescence, higher = more signal
[9] = biological target: Torsin-1A (Homo sapiens) (UniProt O14656); test: torsin A mutant lysate binding on microarrays – cell lysate, small-molecule microarray, COS7 lysate, 635/667 nm fluorescence, primary screen (AID 1150); settings: COS7 hTOR1A mutant lysate, 635 nm fluorescence, higher = more signal;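 further: score pools 667 nm emission and signal to noise measuring lysate protein binding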
[10] = test system: Sonic hedgehog protein (Shh); test: Sonic hedgehog microarray binding compounds – biochemical, small-molecule microarray, 635/667 nm fluorescence, primary screen (AID 1151); settings: 635 nm fluorescence, higher = more signal;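 further: Shh protein binding to compounds spotted on small-molecule microarray slides; score combines spot fluorescence intensity with signal-to-noise across triplicate slides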

Torsin-1A (Homo sapiens), sequence (O14656 whole entry, looked up): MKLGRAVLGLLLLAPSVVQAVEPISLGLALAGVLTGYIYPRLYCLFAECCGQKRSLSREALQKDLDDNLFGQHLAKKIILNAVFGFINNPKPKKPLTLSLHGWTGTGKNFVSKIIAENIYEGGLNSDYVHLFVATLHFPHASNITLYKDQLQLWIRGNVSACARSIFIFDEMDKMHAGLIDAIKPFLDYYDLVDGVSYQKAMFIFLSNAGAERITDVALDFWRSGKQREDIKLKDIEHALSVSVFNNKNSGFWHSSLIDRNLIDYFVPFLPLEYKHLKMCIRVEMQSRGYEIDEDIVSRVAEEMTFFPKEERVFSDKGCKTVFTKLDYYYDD
Streptavidin (Streptomyces avidinii), sequence (P22629 whole entry, looked up): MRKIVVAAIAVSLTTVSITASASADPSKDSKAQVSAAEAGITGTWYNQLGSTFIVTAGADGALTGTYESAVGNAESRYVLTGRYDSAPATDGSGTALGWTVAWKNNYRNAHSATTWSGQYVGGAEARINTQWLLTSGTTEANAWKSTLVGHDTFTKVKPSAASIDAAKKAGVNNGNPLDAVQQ

Compound	composite z-score [1]	z-score [2]	z-score [3]	z-score [4]	z-score [5]	composite z-score [6]	composite z-score [7]	composite z-score [8]	composite z-score [9]	composite z-score [10]
C=CCNC(=O)[C@@H]1[C@H]2C(=O)O[C@H](c3ccccc3)[C@H](c3ccccc3)N2[C@H](c2ccc(O)cc2)[C@@]12C(=O)N(C(=O)OCCOC)c1ccc(C#CCCO)cc12	0.905	-0.2 (inactive)	0.171 (inactive)	-0.337 (inactive)	0.243 (inactive)	0.945	0.198	0.463	0.235	2.07
CCCC=C(CCC)[C@@H](NS(=O)(=O)c1cccc2cccnc12)c1ccc(-c2ccccc2)cc1	0.702	-1.52 (inactive)	0.923 (inactive)	-0.379 (inactive)	0.415 (inactive)	1.42	0.475	0.274	0.371	0.632
COC(=O)C(CC#Cc1ccc2c(c1)[C@]1(C(=O)N2)[C@H](C(=O)Nc2nc3ccccc3s2)[C@H]2C(=O)O[C@H](c3ccccc3)[C@H](c3ccccc3)N2[C@@H]1c1ccc(OCCO)cc1)C(=O)OC	1.07	-2.48 (inactive)	-1.7 (inactive)	0.415 (inactive)	-0.856 (inactive)	1.25	0.146	1.65	0.541	1.53
CCOC(=O)C=Cc1cc(F)ccc1O	0.139	-4.58 (inactive)	-0.557 (inactive)	0.276 (inactive)	-0.804 (inactive)	0.761	0.0705	0.165	0.448	-0.587
COCCOC(=O)N1C(=O)[C@@]2(c3cc(C#CC4=CCCCC4)ccc31)[C@H](C(=O)N1CCCCCCC1)[C@H]1C(=O)O[C@H](c3ccccc3)[C@H](c3ccccc3)N1[C@@H]2c1ccc(OCCO)cc1	0.636	-3.96 (inactive)	-0.0896 (inactive)	-0.199 (inactive)	0.463 (inactive)	1.29	0.515	1.04	0.877	1.25
CC(C)C(=C=CC[C@@H](O)c1cccc(OCCO)c1)C[C@@H](O)COCc1ccccc1	0.139	-2.36 (inactive)	0.232 (inactive)	7.66 (inactive)	-1 (inactive)	-0.506	-0.165	-0.134	-0.377	1.06
CC(C)[C@H]1NC(=O)[C@@]23C(=O)N[C@@H](Cc4ccccc4)C2[C@H](C)[C@@]2(C)O[C@H]2C3/C=C/CCC/C=C/CNC(=O)[C@H](Cc2ccccc2)NC1=O (stereo not given in full)	-0.178	-1.23 (inactive)	1.01 (inactive)	1.4 (inactive)	-0.723 (inactive)	-0.77	-0.152	0.343	0.671	2.03
CCCCCN1CC=CC23O[C@@H]4/C=C\CCC(C)OC(=O)C4[C@H]2C(=O)N(CCCCCCO)[C@@H]3C1=O (stereo not given in full)	-0.399	0.259 (inactive)	-0.943 (inactive)	0.467 (inactive)	0.938 (inactive)	-0.749	-0.153	-0.96	0.109	0.758
C=CCC(OC(C)=O)[C@@H]1[C@@H](N(Cc2ccc(-c3cccc(C(F)(F)F)c3)o2)C(=O)c2cccc3ccccc23)c2cc(OCCCO)ccc2N1C(=O)Cc1ccc(OC)cc1 (stereo not given in full)	-0.307	-2.29 (inactive)	0.302 (inactive)	-0.593 (inactive)	0.0843 (inactive)	-0.551	-0.102	-0.577	0.264	0.439
O=C(O)[C@@H]1C[C@@H]2C(=O)N3CCC[C@H]3C(=O)N2[C@@H]1c1cccc(OCCO)c1	1.25	-0.0592 (inactive)	1.36 (inactive)	0.143 (inactive)	-0.382 (inactive)	3.76	1.95	2.99	2.12	2.02
